Assay outcomes deposited in PubChem by National Center for Advancing Translational Sciences (NCATS).
A selection: hits, their analogues and other compounds. The true share with any hit is near 21%.
Pf growth 96h – Primary qHTS for delayed death inhibitors of the malarial parasite plastid, 96 hour incubation; P. falciparum luciferase reporter growth, 96 h; Potency, µM (top dose mostly 28.7 µM), without a hit: at the top dose activity change, negative = inhibition, most hits filed as inhibitors; 320,000 compounds, 6.9% hits; AID 504834, 2011; note: potency is the fitted concentration of half-maximal effect; % is set by controls: 0 for no effect and ±100 for the full control effect
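96 h incubation, 37 C, 5% CO2, of luciferase-reporter P. falciparum-infected RBCs (2% hematocrit, 0.05% parasitemia final) with test compounds; endpoint luminescence.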
Cycloheximide cs – Cycloheximide Counterscreen for Small Molecule Inhibitors of Shiga Toxin. max response, %. cell reporter, cycloheximide protein synthesis inhibition counterscreen. 300,000 compounds, 12% hits; in the data active = max response mostly above about 13%, no sharp cut-off; inactive = mostly below about 14%; note: read at 38.3 µM for the half of the compounds with a filed dose; 0% is about no effect
Shiga inhibitor – A qHTS for Small Molecule Inhibitors of Shiga Toxin; Vero cells, Shiga toxin protein synthesis inhibition reporter; inhibition, % at 38.7 µM; 290,000 compounds, 9.2% hits; in the data active = inhibition mostly above about 28%, no sharp cut-off; inactive = mostly below about 43%; note: 0% is about no effect
NS1 inh – qHTS Assay for Inhibitors of Influenza NS1 Protein Function; Potency, µM (top dose mostly 46.1 µM), for the others: at the top dose activity, positive = more growth; 270,000 compounds, 0.4% hits; calls by dose curve; note: potency is the fitted concentration of half-maximal effect; actives are rising curves; nearly all actives have a fitted effect of over 50% in size
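Read-out: OD600 growth recovery of NS1-expressing budding yeast. Cells grown overnight at 30C in -URA glucose medium, washed, resuspended and diluted 1:100 in 2% galactose assay medium, pH 6.0. Same strain lacking NS1 served as positive control.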
Sm TGR block – qHTS Assay for the Inhibitors of Schistosoma Mansoni Peroxiredoxins; Schistosoma mansoni thioredoxin glutathione reductase (TGR), Q962Y6; Potency, µM (series often up to 114 µM), without a hit: at the highest dose activity change, negative = inhibition, most hits filed as inhibitors; purified TGR, DTNB reduction, TNB absorbance 405 nm; 360,000 compounds, 3% hits; note: potency is the fitted concentration of half-maximal effect; % is set by controls: 0 for no effect and ±100 for the full control effect; nearly all actives have a fitted effect of over 60% in size
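Kinetic colorimetric format: TGR-catalysed, NADPH-driven DTNB reduction monitored via TNB absorbance. Enzyme dispensed at 20 nM; compound exposure 15 min at room temperature before reaction start.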
Pf growth 48h – Primary qHTS for delayed death inhibitors of the malarial parasite plastid, 48 hour incubation; P. falciparum luciferase growth in erythrocytes, 48 h; Potency, µM (doses to about 28.7 µM), inactives show top-dose activity change, negative = inhibition, hits mostly inhibitors; 310,000 compounds, 5.9% hits; note: potency is the fitted concentration of half-maximal effect; % is set by controls: 0 for no effect and ±100 for the full control effect
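A one-generation exposure of luciferase-tagged malaria parasites in RPMI 1640/Albumax erythrocyte culture, 37 C and 5% CO2. Inhibition is inferred from decreased luminescence after adding detection reagent.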
Numbers without * were called inactive. Unless noted, calls come from the whole dose curve; as a rule, active = well fitted curve in the direction sought with a large enough effect; inconclusive = small, poorly fitted or top-dose-only effect, or another doubt; inactive = no such curve, though single readings can be large; an effect the other way counts as inactive or inconclusive.

For Nc1c(C(=O)NCc2ccco2)sc2nc3c(cc12)C(=O)CCC3 the results were Pf growth 96h inconclusive, Cycloheximide cs 22, Shiga inhibitor 48, NS1 inh 10%, Sm TGR block 8.9µM* and Pf growth 48h 8%.
Screening O=C(O)C1CCCN(C(=O)c2cccc3ccccc23)C1 (centres undefined) returned Pf growth 96h 16%, Cycloheximide cs -7, Shiga inhibitor -9, NS1 inh -8%, Sm TGR block 2% and Pf growth 48h 23%.
`O=C(N/N=C/c1ccco1)Nc1ccccc1` gave Pf growth 96h -13%, Cycloheximide cs 29*, Shiga inhibitor 102*, NS1 inh -1%, Sm TGR block 6% and Pf growth 48h 195%.
`C=CCN=C1S/C(=C\c2ccc(Cl)cc2)C(=O)N1CC=C` gave Pf growth 96h 12%, Cycloheximide cs 13, Shiga inhibitor 49*, NS1 inh -32%, Sm TGR block -11% and Pf growth 48h inconclusive.
Cn1c(N2CCOCC2)c(/C=N/OC(=O)c2ccc(F)cc2)c2ccccc21 was read as Pf growth 96h 1µM*, Cycloheximide cs -4, Shiga inhibitor -15, NS1 inh -211%, Sm TGR block 3% and Pf growth 48h 1.3µM*.
For Cc1ccc(C)c(S(=O)(=O)c2c(N)n(/N=C/c3ccco3)c3nc4ccccc4nc23)c1 the results were Pf growth 96h inconclusive, Cycloheximide cs -1, Shiga inhibitor 21, NS1 inh -17%, Sm TGR block inconclusive and Pf growth 48h 10µM*.
`Cc1nc2nc(C)c(NS(=O)(=O)c3ccc(F)cc3)c(=O)n2[nH]1` gave Sm TGR block 4%.
CCCCCn1cc2c(c1-c1ccc(Br)cc1)c(=O)n(C)c(=O)n2C was read as Sm TGR block -5%.
For CC(=O)Nc1ccc(OCc2nnc(-c3ccc(Cl)cc3)o2)cc1 the results were Pf growth 96h 12%, Cycloheximide cs 20*, Shiga inhibitor 58, NS1 inh -7%, Sm TGR block 60% and Pf growth 48h 0%.
COc1ccc2[nH]c3c(=O)n(CCCCC(=O)NCCC(C)C)c(=S)[nH]c3c2c1 was read as Pf growth 96h 5.2µM*, Cycloheximide cs 0, Shiga inhibitor -10, Sm TGR block -7% and Pf growth 48h inconclusive.
Cc1cc(Cl)ccc1OCC(=O)Nc1cccnc1 was read as Pf growth 96h 8%, Cycloheximide cs 38*, Shiga inhibitor 61*, NS1 inh -12%, Sm TGR block 3% and Pf growth 48h 48%.
For O=C(N/N=C/C=C/c1ccccc1[N+](=O)[O-])c1cccnc1 the results were Pf growth 96h inconclusive, Cycloheximide cs 6, Shiga inhibitor 14, NS1 inh 0%, Sm TGR block -5% and Pf growth 48h 4%.
For CC1CCCN(C(=O)Cc2cccc3ccccc23)C1 (centres undefined) the results were Pf growth 96h inconclusive, Cycloheximide cs 20, Shiga inhibitor 4, NS1 inh -17%, Sm TGR block -1% and Pf growth 48h 20%.
CCCC1(CCC)NC(=O)N(CC(=O)N2CCN(C(=O)c3ccco3)CC2)C1=O was read as Pf growth 96h -21%, Cycloheximide cs -3, Shiga inhibitor -6, NS1 inh 14% and Sm TGR block -6%.
For Cc1ccc([N+](=O)[O-])cc1S(=O)(=O)NCC1COc2ccccc2O1 (centres undefined) the results were Pf growth 96h inconclusive, Cycloheximide cs 9, Shiga inhibitor -9, NS1 inh -29%, Sm TGR block 11% and Pf growth 48h 3%.
For Cc1cc(C(=O)Nc2nc3c(s2)CCCC3)no1 the results were Pf growth 96h -25%, Cycloheximide cs 17*, Shiga inhibitor 22, NS1 inh -12%, Sm TGR block 9% and Pf growth 48h 249%.
Screening COCCC(=O)N1CCC(Oc2ccc(C(=O)NCCCC3CCCC3)cc2)CC1 returned Pf growth 96h 12µM*, Cycloheximide cs 13*, Shiga inhibitor 19, NS1 inh -21%, Sm TGR block 0% and Pf growth 48h -17%.
Screening CCc1ccc(-c2csc3[n+]2CCN3C(C)=O)cc1 returned Pf growth 96h inconclusive, Cycloheximide cs 5, Shiga inhibitor 20, NS1 inh 29%, Sm TGR block 1% and Pf growth 48h 2.9µM*.
N=c1sccn1CC(=O)Nc1ccc(S(N)(=O)=O)cc1 was read as Pf growth 96h inconclusive, Cycloheximide cs -2, Shiga inhibitor -3, NS1 inh 1%, Sm TGR block 45µM* and Pf growth 48h inconclusive.
Screening COc1ccc(CNC(=O)C(=O)NCC(c2ccco2)N2CCOCC2)cc1 (centres undefined) returned Pf growth 96h 7.4µM*, Cycloheximide cs 8, Shiga inhibitor 3, NS1 inh -3%, Sm TGR block -3% and Pf growth 48h 11%.
`COc1ccc(S(=O)(=O)N(C)c2ccc(C(N)=O)cc2)cc1` gave Cycloheximide cs -4, Shiga inhibitor -10, NS1 inh -3%, Sm TGR block -1% and Pf growth 48h 20%.
For COc1ccc(S(=O)(=O)NCCCN2CCCC2=O)cc1OC the results were Pf growth 96h inconclusive, Cycloheximide cs -3, Shiga inhibitor -5, NS1 inh 15%, Sm TGR block 2% and Pf growth 48h 75%.
`CCCc1cc(=O)oc2c3c(cc(OCC(=O)NCCN4CCOCC4)c12)OC(C)(C)CC3` gave Pf growth 96h 9.3µM*, Cycloheximide cs -3, Shiga inhibitor -6, NS1 inh -3%, Sm TGR block -4% and Pf growth 48h inconclusive.
`O=c1c2ccccc2nc(/C=C/c2ccc([N+](=O)[O-])o2)n1CCCO` gave Pf growth 96h 2.6µM*, Cycloheximide cs 18*, Shiga inhibitor 27, NS1 inh -117%, Sm TGR block 18µM* and Pf growth 48h inconclusive.
For CC(C)(C)C1CCC(C(=O)Nc2ccccc2N2CCOCC2)CC1 (centres undefined) the results were Pf growth 96h inconclusive, Sm TGR block 21% and Pf growth 48h 9.3µM*.
Screening C/C(=N\NC(=O)CSCc1cccc(Br)c1)c1ccc([N+](=O)[O-])cc1 returned Pf growth 96h 0%, Cycloheximide cs -3, Shiga inhibitor -15, NS1 inh 0%, Sm TGR block 0% and Pf growth 48h 44%.
CCOC(=O)c1ccccc1NC(=O)N1CCCN(S(=O)(=O)c2ccc3c(ccn3CC)c2)CC1 was read as Sm TGR block -19%.
`CCOC(=O)c1sc(NC(C)=O)nc1C` gave Cycloheximide cs -1, Shiga inhibitor -14, NS1 inh -4%, Sm TGR block 2% and Pf growth 48h -6%.
O=C(Cc1ccc(Br)cc1)Nc1cccc(-c2cn3c(n2)SCC3)c1 was read as Pf growth 96h inconclusive, Cycloheximide cs 13, Shiga inhibitor 7, Sm TGR block 1% and Pf growth 48h inconclusive.
Screening COC(=O)c1ccc(NC(=S)N2CCN(Cc3ccccc3OC)CC2)cc1 returned Pf growth 96h -5%, Cycloheximide cs -1, Shiga inhibitor -4, NS1 inh 1%, Sm TGR block 2% and Pf growth 48h -15%.
